The values that follow come from PubChem BioAssay AID1852 (Sanford-Burnham Center for Chemical Genomics, 2009).

Screen size: about 2,500 compounds; about 1,100 (44%) were called active.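 How the source made its calls: active means inhibition above 50% at 4 µM in the single-point screen; inactive means inhibition of 50% or less.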 The set was probably picked from earlier hits. The list shows a part of the results.

A short description of this experiment: blockers of TNF-a NF-kB luciferase induction – cell-based, HEK293T NF-kB-Luc, luminescence, selectivity assay for NOD1/NOD2 signaling inhibitor project, primary screen (AID 1852). To be noted: TNF-a induced, 14 h, at 4 µM, active compounds read high.
One may read the inhibition as the relative decrease from the control value, in per cent. Turning to `CN(c1ccc(C(=O)Nc2ccccc2C(=O)N2CCOCC2)cc1)S(C)(=O)=O`, the inhibition was 16.2% (inactive). With `N=C1SCC(=O)N1c1ncc(Cc2ccccc2Cl)s1` the figure was 97.5% (active); with `Clc1ccccc1/C=C/c1nc(-c2ccccn2)no1`, -22.3% (inactive); with `CCC(=O)Nc1cccc(C(=O)/C=C/c2cc(Br)ccc2OC)c1`, 77.3% (active).

Turning to `O=C(CCl)N=c1sccn1Cc1cccc2ccccc12`, the inhibition was 44.1% (inactive). Take `COC(=O)CCS(=O)(=O)c1nc(-c2ccccc2)cc(C(F)(F)F)n1`: the inhibition is 55.5% (active). In the case of `Cc1ccc(NS(=O)(=O)c2sc3ccc(Cl)cc3c2C)cc1`, the inhibition is 9.4% (inactive). To `CCCCn1c(SCC(=O)Nc2nnc(C(C)C)s2)nc2c1c(=O)n(C)c(=O)n2C` belongs 54.3% (active); to `O=c1cc(-c2ccccc2Cl)oc2c(NS(=O)(=O)c3cc(Cl)cc(Cl)c3O)ccc(O)c12`, 82.6% (active); to `CC(C)(C)OC(=O)CNC(=O)c1[nH]cnc1C(=O)NC1CCN(C(=O)OC(C)(C)C)CC1`, -15.2% (inactive). To `CCN1CCN(Cc2ccc(NC(=O)c3ccc(C)c(NC(=O)C(=O)c4c[nH]c5ccccc45)c3)cc2C(F)(F)F)CC1` belongs 26.4% (inactive); to `c1ccc(C2=Nn3c(nnc3-c3ccncc3)SC2)cc1`, 70.9% (active); to `COc1ccccc1NC(=O)CSc1nnc(Cc2cccn2C)n1-c1ccc(F)cc1`, -5.9% (inactive). With `O=S(=O)(Nc1cccc(-c2cn3cccnc3n2)c1)c1ccc(-c2ccccc2)cc1` the figure was 20.8% (inactive); with `O=C1Nc2cc(C(=O)N3CCN(c4ccccn4)CC3)ccc2S/C1=C\c1ccccc1`, 3% (inactive).

As to `COc1cc2ncnc(NCc3ccc(C)cc3)c2cc1OC`, the inhibition was 0.3% (inactive). With `O=C1NC(=O)/C(=C/c2ccccc2Oc2ccc(Cl)cc2)S1` the figure was -26.6% (inactive); with `O=C(Nc1nnc(-c2ccccc2)o1)c1ccc(Cl)cc1`, 104% (active). In the case of `COc1ccc(C2CC(c3cccs3)=NN2C(=O)CCl)cc1OC` (stereo not drawn), the inhibition is 47.4% (inactive). With `CCN1C(=O)C(CC(=O)Nc2cccc(C(C)=O)c2)S/C1=N\c1ccccn1` (stereo not drawn) the figure was -2.9% (inactive).

As for `CCOc1cccc(-c2c(C(=O)N/N=C(\C)c3ccccn3)nnn2-c2nonc2N)c1`, the inhibition is 66.7% (active). For the compound `N#C/C(=C(/O)COC(=O)CSc1ccc2ccccc2c1)c1nc2ccccc2[nH]1`, the inhibition was 90.4% (active). With `COc1ccc(/C=C2\CN(Cc3ccccc3)C/C(=C\c3ccc(OC)c(O)c3)C2=O)cc1O` the figure was 77.4% (active); with `Cc1cc(NC(=O)CCS(=O)(=O)c2nc(-c3ccccc3)cc(C(F)(F)F)n2)no1`, 46.7% (inactive). With `Cn1c(/C=C/c2ccc(Cl)cc2)c([N+](=O)[O-])c(=O)n(C)c1=O`, the inhibition is 18.7% (inactive). To `COc1cc(/C=C(/C(=O)c2cccs2)c2nc3ccccc3[nH]2)ccc1O` belongs 31.5% (inactive); to `CCCCCCCn1ccc(=N)cc1`, 20.9% (inactive). To `CC1(C)N=C(N)N=C(N)N1c1ccc(OCCCOc2ccccc2)c(Cl)c1` belongs 59.9% (active). Take `O=C(Nc1nc2ccccc2[nH]1)c1cc(F)cc(F)c1`: the inhibition was 80.3% (active). With `COc1ccc(N(C(=O)CCl)C(C(=O)NCCc2ccccc2)c2cccs2)cc1` (stereo not drawn) the figure was 60.3% (active); with `O=[N+]([O-])c1ccc(O)c(/C=N/Nc2ncnc3c2cnn3-c2ccccc2)c1`, 46.3% (inactive). As for `Cc1cc(C(=O)NC2CCCc3c2cnn3-c2cccc(C)c2C)n(C)n1` (stereo not drawn), the inhibition is 56.4% (active).

For the compound `CN(C)S(=O)(=O)N1CCC(Oc2cccc(C(=O)NC3CCCCC3)c2)CC1`, the inhibition is 20.4% (inactive). With `COc1cc(-c2n[nH]c(=S)n2-c2ccc(C)cc2)cc(OC)c1OC` the figure was 2.4% (inactive); with `Cc1oc2c(F)c(F)c(F)c(F)c2c1S(=O)(=O)Nc1cccc(C(F)(F)F)c1`, 87.4% (active).

On to `O=C(N/N=C/c1ccc([N+](=O)[O-])o1)c1cc2ccccc2o1`, for which the inhibition was 52.9% (active). To `COc1ccccc1-c1cc(C(F)(F)F)nc(S(=O)(=O)CCCC(=O)N2CCOCC2)n1` belongs 51.1% (active); to `O=C(Cc1ccc(Cl)cc1)Nc1ncc([N+](=O)[O-])s1`, 16.3% (inactive). To `COc1cc(C)c(Br)cc1S(=O)(=O)NCc1ccncc1` belongs 30.4% (inactive); to `CC(=O)N1CCc2cc(S(=O)(=O)NCc3ccc(C)cc3)ccc21`, 26.3% (inactive); to `O=C(CN1CCN(c2ccccn2)CC1)Nc1cccc(Br)c1`, 13.8% (inactive).

With `O=C1CCC2S/C(=C/Nc3ccc(C(F)(F)F)cc3)C(=O)N12` (stereo not drawn), the inhibition is 95.8% (active). On to `Cc1csc2ncnc(NC3CCN(Cc4ccccc4)CC3)c12`, for which the inhibition was 32.1% (inactive).

Consider `NC(=O)c1c(NC(=O)CCCC(=O)O)sc2c1CCCCCC2`, for which the inhibition was 16.7% (inactive). With `O=C(Nc1sc2c(c1C(=O)NCCCO)CCCC2)c1ccccc1` the figure was 35.2% (inactive); with `Cc1ccc([N+](=O)[O-])cc1N=Nc1c(-c2ccc([N+](=O)[O-])cc2)[nH]n(C(N)=S)c1=O`, 80.4% (active). With `C(=N\Nc1nc2ccccc2s1)/c1ccccn1`, the inhibition was 105% (active). With `Cc1ccc(Nc2c([N+](=O)[O-])c(=O)oc3ccccc23)cc1C`, the inhibition is 6.4% (inactive). Consider `Cc1cc(C)nc(N/N=C/c2c[nH]c3ccccc23)n1`, for which the inhibition was 29% (inactive). `Cn1c(=O)c([N+](=O)[O-])c(N2CCN(Cc3ccc4c(c3)OCO4)CC2)c2ccccc21`: the inhibition is 18.3% (inactive). With `O=c1c(C(c2ccccc2)c2c(O)sc3ccccc3c2=O)c(O)sc2ccccc12` the figure was 77.7% (active); with `Cc1nc(N2CCN(c3ccccn3)CC2)c2c(C)c(C(=O)N3CCN(c4ccc(F)cc4)CC3)sc2n1`, -51.2% (inactive); with `COc1ccc(-n2c(C)c(C(C)=O)c3cc(O)ccc32)cc1`, 72.1% (active).

For the compound `CCOC(=O)C1CCN(c2ncnc3c2cnn3-c2ccc(Cl)cc2)CC1`, the inhibition is 36.4% (inactive). With `Cc1csc2c(N3CCN(C(=O)Nc4ccc(Cl)c(Cl)c4)CC3)ncnc12` the figure was 52.5% (active); with `Cc1ccc(-c2nc3cccnc3s2)cc1NS(=O)(=O)c1ccc2c(c1)OCCO2`, 27.3% (inactive); with `COCCn1c(C)cc(C(=O)COC(=O)c2cccc(O)c2)c1C`, 81.1% (active). To `C/C=C/Cn1c(SCCCc2ccccc2)nc2c1c(=O)[nH]c(=O)n2C` belongs 5.5% (inactive).
